# Test results published in the supplement of paper PMC3334620.
# Over roughly 33,000 sequences, “E-score (-0.5 to 0.5)” has its median near -8e-05; the highest 2% begin near 0.23. Shown is part of a subset that was picked to be rich in the highest values.
# Target: T1, Nrg2 (UniProt P38082)
# T1 sequence: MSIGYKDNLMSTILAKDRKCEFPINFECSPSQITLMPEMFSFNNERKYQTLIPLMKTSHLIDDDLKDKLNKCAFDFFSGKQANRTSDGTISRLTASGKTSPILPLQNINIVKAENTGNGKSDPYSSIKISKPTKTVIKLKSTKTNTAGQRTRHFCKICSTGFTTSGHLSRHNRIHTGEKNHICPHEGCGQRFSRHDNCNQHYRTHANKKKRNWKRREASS
# Assay: PBM E-score (8-mer binding enrichment) (E-score (-0.5 to 0.5)); higher = stronger / more preferred TF binding
# Conditions: protein concentration: 100 nM; construct: GST-full length
# Outline: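 Universal all-10-mer Agilent arrays, double-stranded by primer extension on fresh or once-stripped slides, were probed with about 100-200 nM GST-tagged yeast transcription factors made by PURExpress. Fluorescent anti-GST detected bound protein, and masliner normalised the scans. E-scores from the Universal PBM Analysis Suite were given to each ungapped eight-base word pooled with its reverse complement.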
row,Sequence,PBM E-score
1,AAGTTTCA,0.149
2,GTCAAACA,-0.117
3,ACTCAAGC,-0.148
4,CGATTCGA,0.27
5,CTATATTC,0.0669
6,ATGTATTA,-0.041
7,CCCCTGTA,0.144
8,AATTGCAA,0.0259
9,AATTAAAA,0.126
10,AAGACGGT,-0.161
11,CGGGCCCC,0.119
12,CCGCCCGG,-0.003
13,AGGACCTA,0.114
14,CAAGGGTG,0.0522
15,AATTCGCT,0.318
16,CTCCTGTA,-0.111
17,AGGGGGTC,-0.163
18,CACTAATA,0.133
19,ACGAACGA,0.0396
20,GACATACA,0.246
21,AGAGCGAG,-0.0653
22,AACGGCAA,0.156
23,CCTCGCGA,0.179
24,GATTATAC,0.235
25,CCAATAAA,0.079

row,Sequence,PBM E-score
1,ACAGGGTC,0.402
2,TCAATGCA,-0.183
3,CACCTCCC,-0.294
4,CATCTCAG,0.23
5,AGGGACTA,0.242
6,CACGCAGC,-0.0258
7,CGGGTCAA,-0.0478
8,AATTGCTA,0.0948
9,ACCAGAAG,-0.134
10,GTTATTAA,0.182
11,ATGCGCGC,0.23
12,ATATGGAC,0.0806
13,AGGCTAGC,-0.223
14,GGATATTA,0.147
15,GTATGGTA,0.158
16,AATGCAAG,0.0402
17,GCGCGCCC,0.0648
18,ATCTATGG,-0.0899
19,ATCTCATC,0.0993
20,CCATATCA,0.00491
21,ACTTCGGC,-0.0688
22,AAGCTATC,0.153
23,ACTTACCA,0.00217
24,GCCCCCTA,-0.212
25,GACAGTGC,0.0298

row,Sequence,PBM E-score
1,GAGACGGC,-0.0458
2,CGCAGTGA,-0.0744
3,TAATAACA,0.00017
4,CGACAATC,0.009
5,CCCAGTGC,0.037
6,AAGTGATT,0.0989
7,GCAATACC,0.176
8,TGCATGCA,0.233
9,ACCCGCTG,-0.133
10,ATCTGCTC,-0.0264
11,CGAGATAG,0.0116
12,CGCTCGGC,0.0597
13,AGTTTCAT,0.274
14,AGACCCAC,0.0598
15,GAAATGAC,0.249
16,CACCGGGG,-0.413
17,GCCCCTGA,0.292
18,AACAAGTT,-0.0278
19,CGTTTTTC,-0.117
20,CAAGTTGG,0.225
21,ATTGTCGA,0.0199
22,GAAGGACA,-0.00553
23,GTAATTGA,0.00642
24,ATTTCGAG,0.14
25,CCCAATAG,0.00098

row,Sequence,PBM E-score
1,TAAGAACA,0.26
2,ATATATTG,-0.0404
3,ACCGTTAC,-0.118
4,TGACATCA,0.232
5,CTTAGAAC,0.0319
6,TAAAGCCA,0.0522
7,ATATCGCG,0.331
8,CAGCCAGG,0.0441
9,AGTATTAG,0.273
10,TCAACTAA,0.0939
11,AATCGATT,0.247
12,ATTTCGCG,0.275
13,TACAAATA,0.0774
14,AAACCCTA,0.184
15,AATATTAA,0.295
16,CCGCGCGA,0.202
17,AACGGTCT,-0.127
18,CCTCGAGA,0.156
19,CAGATGAA,0.026
20,CGGCGCCA,0.0132
21,CTGTAGGA,0.0349
22,GATCCAAA,0.284
23,CTATATAG,0.00641
24,CACGCAGG,0.0602
25,AACAATCC,0.241

row,Sequence,PBM E-score
1,AAATGCTA,0.0225
2,GCCGTCTA,-0.0529
3,AATTCAGA,0.0972
4,AGAAACTG,0.0813
5,CAACAGGA,-0.152
6,AGCAGGGG,-0.182
7,ATCCCGCG,0.294
8,CATATAAA,0.00613
9,AATATCGA,0.244
10,CAAGGTCG,0.00137
11,CAATATTC,0.0479
12,AATTAATA,0.303
13,AAACCATC,0.103
14,AGGTCCAA,-0.0549
15,CAGGGGCC,0.191
16,ACTCAGGG,0.294
17,CAGCAATC,0.0368
18,GTCTACTA,0.0788
19,CCTCTAGC,-0.0815
20,CTATATTA,0.229
21,ATTCCACC,0.0335
22,CGACACCA,-0.124
23,CGGTTGAA,0.101
24,CATCAGCG,-0.213
25,AGTGACTA,-0.133

row,Sequence,PBM E-score
1,CAAATGAA,-0.0303
2,AGGTTCAG,0.0524
3,AATATTCC,0.233
4,ACAAAACC,0.246
5,CCCTGCCC,-0.1
6,CACCATGA,-0.00138
7,ATTCCCAA,0.0933
8,ACAAAACA,0.119
9,AATATTAC,0.14
10,ATTATTTA,0.173
11,GAAATATA,0.256
12,AGAGCTAC,0.00658
13,AGGCTTGC,-0.173
14,TATATGGA,0.0065
15,CGTGTCCC,-0.104
16,CCGGACAA,0.058
17,AAATAGAC,0.165
18,AGTAGATA,0.249
19,CGGGTCTC,-0.0571
20,ACGGTCCG,-0.231
21,CAAATATG,-0.0116
22,AAGAAGGC,-0.197
23,AGTTCGAG,0.223
24,ATAATCGA,0.0835
25,ACTCGAGC,0.073

row,Sequence,PBM E-score
1,AACCTGGA,-0.00995
2,GAACAATC,0.0696
3,ACAGCGGG,-0.0296
4,ACTTGTCA,0.0495
5,CGCGGGCA,0.281
6,ACGCGCGT,0.17
7,CGATATAA,0.244
8,AGCGCGAC,0.12
9,GTATGATA,0.281
10,AACAAGGT,0.0681
11,GGATTATA,0.24
12,ACTAGGAC,-0.00051
13,ATTTACTC,0.271
14,GCATAGTA,0.23
15,ACCTGTGC,-0.0445
16,AATCGCAT,0.245
17,GTCTCTCA,-0.0103
18,GCTCTCAA,0.047
19,ACTTGTAA,-0.0121
20,ATTATACC,0.18
21,AGAACGAA,0.179
22,CACTGAGG,-0.124
23,TCCTATAA,-0.0317
24,TAAATGGA,-0.0213
